Rows were chosen to be rich in hits. Some 10% of all compounds tested hit in one or more screens of this group.
ALDH1A1 block – qHTS Assay for Inhibitors of Aldehyde Dehydrogenase 1 (ALDH1A1) | AID 1030, 2008 | Aldehyde dehydrogenase 1A1 (Homo sapiens), P00352 | 220,000 compounds, 7.3% hits | Potency, µM (titrated, usually from 75.3 µM), most hits filed as inhibitors | Purified ALDH1A1, NADH fluorescence, propionaldehyde substrate
Target sequence (P00352 whole entry, looked up): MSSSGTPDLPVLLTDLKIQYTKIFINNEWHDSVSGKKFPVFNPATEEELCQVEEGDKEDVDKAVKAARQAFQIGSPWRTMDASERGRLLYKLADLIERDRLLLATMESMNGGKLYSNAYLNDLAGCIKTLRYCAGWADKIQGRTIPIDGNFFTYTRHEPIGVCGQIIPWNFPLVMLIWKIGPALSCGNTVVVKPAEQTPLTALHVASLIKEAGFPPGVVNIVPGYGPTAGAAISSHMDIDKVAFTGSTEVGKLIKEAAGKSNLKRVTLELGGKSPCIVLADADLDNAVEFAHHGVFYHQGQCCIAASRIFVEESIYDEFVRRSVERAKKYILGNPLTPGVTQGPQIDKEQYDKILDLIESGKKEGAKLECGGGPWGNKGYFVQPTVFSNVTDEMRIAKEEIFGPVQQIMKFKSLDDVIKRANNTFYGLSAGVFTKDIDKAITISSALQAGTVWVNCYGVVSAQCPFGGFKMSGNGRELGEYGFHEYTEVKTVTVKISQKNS
HPGD block – qHTS Assay for Inhibitors of HPGD (15-Hydroxyprostaglandin Dehydrogenase). 15-hydroxyprostaglandin dehydrogenase [NAD(+)] (Homo sapiens), P15428. purified HPGD, NADH fluorescence kinetic, PGE2 substrate. Potency, µM, most hits filed as inhibitors. 150,000 compounds, 4.3% hits
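NADH formation kinetics: reaction with 30 uM PGE2 and 1 mM NAD+ (final), 20 nM enzyme, Tris-HCl pH 8 with Tween 20, after 15 min compound preincubation at room temperature. Fluorescence change, last versus first of five reads.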
12-hLO inh – qHTS Assay for Inhibitors of 12-hLO (12-human lipoxygenase); Polyunsaturated fatty acid lipoxygenase ALOX12 (Homo sapiens), P18054; purified 12-hLO, xylenol orange hydroperoxide absorbance; 150,000 compounds, 0.12% hits; Potency, µM (highest dose often 57.1 µM), usual class: inhibitors; active = well fitted inhibition curve with a large enough effect; inconclusive = small, poorly fitted or top-dose-only effect; note: nearly all actives have a fitted effect of over 55% in size
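Purified human 12hLO (150 nM final) was preincubated with compounds for 15 min at room temperature in 25 mM Hepes pH 7.0, 0.01% Triton X-100, then reacted with 40 uM arachidonic acid for 30 min. Hydroperoxide was detected with ferrous iron/xylenol orange.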
PNC inhibitor – High Content Assay for Compounds that inhibit the Assembly of the Perinucleolar Compartment | activity change (PNC), negative = inhibition, % at 10 µM | 140,000 compounds, 3.1% hits | PC3M PTB-GFP, PNC prevalence imaging, 16 h; stronger effect = lower value;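 active = readout at or below -70, meaning at least 70% loss of cells showing the perinucleolar compartment, a nuclear body marking cancer cells; inconclusive = readout between -30 and a set limit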
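Compounds are pinned in duplicate onto adhered PC3M cells stably expressing GFP-tagged PTB and incubated 16 h at 37 C. Cells are then fixed, nuclei stained with Hoechst, and PNC-positive cells counted.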
LMNA splice mod – qHTS Assay for Modulators of Lamin A Splicing; HeLa LMNA splicing GFP/RFP minigene ratio, 48 h; Potency, µM (titrated, usually from 46.1 µM), usual class: inhibitors; 200,000 compounds, 0.01% hits; active = well fitted inhibition curve with a large enough effect in the signal ratio, with a control signal flat, not every such curve was filed as active; inconclusive = small, poorly fitted or top-dose-only effect, or effect the other way, or a change in a side signal; the % refers to the signal ratio
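S3 HeLa cells stably expressing lamin A-EGFP splicing minigene plus DsRed2, 600 cells/well, 48 h compound exposure at 37C. Laser-scanning cytometry; analysed as GFP (500-530 nm)/RFP (575-640 nm) total intensity ratio; 0.5% DMSO vehicle.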
Each line names hits and unclear results; the compound was inactive in the other large screens. Unless noted, calls come from the whole dose curve; as a rule, active = well fitted inhibition curve with a large enough effect (not every such curve was filed as active); inconclusive = small, poorly fitted or top-dose-only effect, or another doubt; inactive = no such curve, though single readings can be large or run the other way.

COc1ccccc1N1CCN(CC(=O)Nc2cc(F)ccc2C)CC1	ALDH1A1 block 18µM, PNC inhibitor inconclusive
CN(C)CCCO[C@H]1C([C@H](O)CO)O[C@@H]2OC(C)(C)O[C@@H]21 (some centres not stated)	none (no result: 12-hLO inh, PNC inhibitor)
Nc1cc2c(cc1C(=O)c1cccc(Br)c1)OCCO2	none (no result: HPGD block, 12-hLO inh, PNC inhibitor, LMNA splice mod)
COc1ccc2ccccc2c1C1CC(=O)N2CN(C)CSC2=C1C#N (configuration not stated)	ALDH1A1 block 8.9µM, HPGD block 6.3µM, 12-hLO inh inconclusive
CC(=O)c1cccc(N2Cc3ccccc3C2=NC(=O)CCl)c1	ALDH1A1 block 3.5µM (no result: HPGD block, 12-hLO inh, PNC inhibitor, LMNA splice mod)
CC#CCN1c2ccccc2[C@]23C[C@@H](C(=O)OC)N(S(=O)(=O)c4ccc(C)cc4)C2=NC(C(=O)OC)=C(C(=O)OC)[C@H]13	none (no result: PNC inhibitor)
Cc1cc(C)nc(N/N=C/c2ccccc2)n1	ALDH1A1 block 10µM, HPGD block 14µM, LMNA splice mod inconclusive
NC(=O)c1c(NC(=O)CN2CCCC2)sc2c1CCCC2	ALDH1A1 block 18µM, HPGD block inconclusive
O=C(/C=C/c1c(Cl)nc2ccccn12)N1CCCCC1	ALDH1A1 block 11.2µM (no result: HPGD block, 12-hLO inh, PNC inhibitor, LMNA splice mod)
O=C(O)c1ccccc1N/N=C/c1c(Sc2nnnn2-c2ccccc2)nc2ccccn2c1=O	ALDH1A1 block 2µM, LMNA splice mod inconclusive (no result: HPGD block, 12-hLO inh, PNC inhibitor)
CCc1nc(SCc2ccc(F)cc2)n[nH]1	none (no result: HPGD block, 12-hLO inh, PNC inhibitor, LMNA splice mod)
O=C(c1cncc(Br)c1)N1CCCc2ccccc21	none
CN(C)c1ccc(N=Cc2nc(-c3ccccc3)oc2OC(=O)c2cccc(Br)c2)cc1	ALDH1A1 block inconclusive, HPGD block inconclusive
CC1Cc2ccccc2N1C(=O)CSc1nnnn1C (configuration not stated)	none
CN(c1ccc(F)cc1)S(=O)(=O)c1ccc(Cl)c(C(=O)OCC(=O)NCc2ccco2)c1	none (no result: HPGD block, 12-hLO inh, PNC inhibitor, LMNA splice mod)
CCCCN(C)C(=O)C1CCC(=O)N(c2cc(OC)c(OC)c(OC)c2)C1c1ccc(OC)cc1 (configuration not stated)	PNC inhibitor -100.0
C=CCc1ccc(OCCCN2CCCC(C)C2)c(OC)c1 (configuration not stated)	ALDH1A1 block 16µM, PNC inhibitor inconclusive
O=C(C(NS(=O)(=O)c1cccs1)c1ccccc1)N1CCN(c2ccccc2)CC1 (configuration not stated)	ALDH1A1 block inconclusive
O=C(O)c1ccccc1NS(=O)(=O)c1ccc(Cl)c(Cl)c1	none (no result: PNC inhibitor, LMNA splice mod)
CC1CCN(CC2CCN(C(=O)NCc3ccc(F)cc3)CC2)CC1	none (no result: ALDH1A1 block, HPGD block, 12-hLO inh, PNC inhibitor)
CC(=O)Nc1cccc(NC(=O)CSc2ncc(-c3ccc(Cl)cc3)n2Cc2ccco2)c1	none
COc1cc(CN2CCN(c3ccccc3F)CC2)c([N+](=O)[O-])cc1OC	ALDH1A1 block 28µM, PNC inhibitor inconclusive
CNC(=O)[C@@]1(C)C=C[C@@H](Cc2ccccc2)N1C(=O)OC	PNC inhibitor -96
C/C(=N\OCC(=O)NC(C)C)c1cccs1	none (no result: HPGD block, 12-hLO inh, PNC inhibitor)
O=C(O)c1ccccc1-c1ccccc1C(=O)Nc1ccc2c(c1)Cc1cc(F)ccc1-2	none (no result: PNC inhibitor, LMNA splice mod)
COC(=O)[C@@H]1C[C@@]2(O)[C@H](O)[C@H](O)[C@H](O)C[C@H]2N1Cc1ccc(N2CCN(C)CC2)cc1	ALDH1A1 block 22.4µM (no result: PNC inhibitor, LMNA splice mod)
COc1cc(OC)c(NC(=O)N2CCSc3ccccc32)cc1Cl	none (no result: ALDH1A1 block, HPGD block, 12-hLO inh, PNC inhibitor)
COc1ccc(C2CC(C(F)(F)F)n3ncc(C(=O)NCc4cccnc4)c3N2)cc1OC (configuration not stated)	PNC inhibitor -82
Cc1cc(C)n(CC(=O)N2c3ccccc3Sc3ccc(C(F)(F)F)cc32)n1	PNC inhibitor -113
COC(=O)c1ccccc1	none (no result: PNC inhibitor, LMNA splice mod)
CC(=O)Nc1ccc(NC(=O)CSc2nnc(CNc3ccc(F)cc3)n2CC2CCCO2)cc1 (configuration not stated)	none (no result: HPGD block, 12-hLO inh, PNC inhibitor)
CCC(=O)N1CCc2cc(Br)cc(S(=O)(=O)CCC(=O)NCc3ccco3)c21	PNC inhibitor -118.9
